From PubChem BioAssay AID504834 (National Center for Advancing Translational Sciences (NCATS), 2011) come the findings set out here.

Values joined by “and” are separate entries in the source; they are usually repeats but may differ in a detail not shown here. Identical values can stand only once. Out of some 320,000 compounds screened, about 22,000 (6.9%) were called active. Another 27% or so got no clear call; they are omitted. The sample holds actives, similar compounds and a random draw of the others, so the mix is not that of the screen. Calls come from the whole dose curve; as a rule, active = well fitted inhibition curve with a large enough effect; inconclusive = small, poorly fitted or top-dose-only effect, or another doubt; inactive = no such curve, though single readings can be large or run the other way. Where a structure was tested more than once in an assay, its records may differ in their call.
% is set by controls: 0 for no effect and ±100 for the full control effect; potency is the fitted concentration of half-maximal effect.

A short description of this test: Primary qHTS for delayed death inhibitors of the malarial parasite plastid, 96 hour incubation. As to conditions: P. falciparum luciferase reporter growth; series mostly up to 28.7 µM; activity change, negative = inhibition: at the top concentration. An outline of the steps:
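P. falciparum expressing integrated firefly luciferase grown in erythrocytes (2% hematocrit, 0.05% parasitemia final) with compounds for 96 hours at 37 C, 5% CO2. Growth inhibition read as loss of luminescence after adding luciferase detection reagent.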
Turning to `O=C(CN1CCC(O)(c2cccc(C(F)(F)F)c2)CC1)NCCc1ccccc1`, the “activity change, negative = inhibition” value is 39% (inactive).

For the compound `Cc1ccc(OCC(=O)N/N=C/c2ccncc2)cc1`, the “activity change, negative = inhibition” value is 0% (inactive).

`COc1cc2c(cc1OC)C(C(=O)Nc1cc(C)c(OC)c(C)c1)CC(=O)N2` (stereo not given): the “activity change, negative = inhibition” value was 24.4% (inactive).

As to `CCc1ccccc1NC(=O)/C(=C/c1ccccc1)c1ccccc1`, the Potency was 8.28 µM (active).

`CCOC(=O)C1=C(c2ccccc2)NC(=O)NC1c1cc(OC)c(OC)cc1OC` (stereo not given): the “activity change, negative = inhibition” value was 12.3% (inactive).

Take `CC(=O)Nc1ccc(N2C(=O)C3C4C=CC(CC4)C3C2=O)cc1` (stereo not given): the “activity change, negative = inhibition” value was 16.1% (inactive).

`CN1C(C(=O)NCc2ccco2)CC2Cn3c(nc4ccccc43)C21` (stereo not given): the “activity change, negative = inhibition” value is 51.3% (inactive).

Turning to `COc1ccc(CCNC(=O)CCNS(=O)(=O)c2cc(Br)cnc2N)cc1OC`, the “activity change, negative = inhibition” value was 60.9% (inactive).

For `O=C(Nc1ccccc1)N1CCN(Cc2ccccc2)CC1`, the “activity change, negative = inhibition” value was 20% (inactive).

`O=C(Nc1ccccn1)C1CCN(S(=O)(=O)c2ccc3c(c2)OCCO3)CC1`: the “activity change, negative = inhibition” value is 175% (inactive).

`CCCCC(=O)NNC(=S)NC(=O)C(c1ccccc1)c1ccccc1`: the “activity change, negative = inhibition” value was -13.3% (inactive).

`COC(=O)CNC(=O)c1cc(-c2ccncc2)nc2ccccc12`: the “activity change, negative = inhibition” value is 0% (inactive).

On to `COc1ccc(-c2ccc3nnc(SCC(=O)Nc4ccc(NC(C)=O)cc4)n3n2)cc1`, for which the “activity change, negative = inhibition” value was 11.2% (inactive).

On to `C=CCNC(=O)COc1coc(CN2CCN(Cc3ccccc3)CC2)cc1=O`, for which the Potency is 13.1 µM (active).

Consider `CCc1ccccc1NC(=O)c1cccs1`, for which the “activity change, negative = inhibition” value was 79.6% (inactive).

With `COCCn1c(SCC(=O)Nc2nc(C)cs2)nnc1C(C)C`, the “activity change, negative = inhibition” value is 33.8% (inactive).

As for `COc1ccccc1C(=O)COC(=O)CNS(=O)(=O)c1ccc(NC(C)=O)cc1`, the “activity change, negative = inhibition” value is 0.583% (inactive).

Take `COc1ccc(S(=O)(=O)NCC(c2ccco2)N2CCOCC2)cc1` (stereo not given): the “activity change, negative = inhibition” value is 1.25% (inactive).

Consider `O=C(NC(=S)Nc1ccc(Cl)cc1Cl)C1CC1`, for which the “activity change, negative = inhibition” value was 19.1% (inactive).

On to `CCCC[N+]1(C)C2CC(OC(=O)C(CO)c3ccccc3)CC1C1OC12` (stereo not given), for which the Potency entry is “inactive and 1.2 µM (active)”.

On to `COc1ccc(CCNC(=O)CSc2nc(C)nc3c2oc2ccccc23)cc1OC`, for which the Potency is 5.86 µM (active).

On to `CN(C)C(=O)Cn1c(=O)n(S(=O)(=O)c2ccccc2)c2ccccc21`, for which the “activity change, negative = inhibition” value was 0% (inactive).

With `CC(C)(C)C(=O)Nc1ccc(-c2cn3cccnc3n2)cc1`, the “activity change, negative = inhibition” value was 19% (inactive).

`O=C(Nc1ccccc1)N1CCN(C2c3ccccc3-c3ccccc32)CC1`: the Potency is 2.62 µM (active).

As to `CCC(C)(C)NC(=O)C(c1ccc(OC)cc1)N(C(=O)CCC(=O)Nc1cc(C)on1)c1ccc(OC)cc1OC` (stereo not given), the “activity change, negative = inhibition” value was 26.5% (inactive).

Consider `CC(=O)N1N=C(c2ccncc2)OC1(Cc1ccccc1)Cc1ccccc1`, for which the Potency was 11.7 µM (active).

As to `CC(C)c1nc2sc3c(c2c(=O)n1N)CC(C)(C)OC3`, the Potency is 4.65 µM (active).

As to `CCN(C(=O)CSc1nnnn1-c1ccccc1OC)C1CCS(=O)(=O)C1` (stereo not given), the “activity change, negative = inhibition” value is 13.5% (inactive).

Consider `COC(=O)c1[nH]c2ccccc2c1NC(=O)CN1CCCc2ccccc21`, for which the Potency is 3.29 µM (active).

On to `Cc1ccc(C(=O)COC(=O)CCN2C(=O)C3C4CCC(C4)C3C2=O)cc1C` (stereo not given), for which the “activity change, negative = inhibition” value is 42.2% (inactive).

Take `CCSc1nc(O)c(C(c2cccc(OC)c2)c2c(O)nc(SCC)[nH]c2=O)c(=O)[nH]1`: the “activity change, negative = inhibition” value is 5.94% (inactive).

As to `Cc1ccc(S(=O)(=O)c2nc(-c3cccs3)oc2NCc2cccnc2)cc1`, the Potency was 11.7 µM (active).

In the case of `Cc1ccc2nc(-c3ccncc3)cc(C(=O)Nc3ccc4c(c3)OCCO4)c2c1`, the “activity change, negative = inhibition” value is 27.1% (inactive).

Consider `O=C(CCC(=O)n1ncc2ccccc21)NCc1ccccc1Cl`, for which the “activity change, negative = inhibition” value was 25.6% (inactive).

As to `O=C(NCc1ccc2c(c1)OCO2)c1ccc2c(c1)C(=O)N(CC1CCCO1)C2=O` (stereo not given), the “activity change, negative = inhibition” value was -1.01% (inactive).

For the compound `CCC1(C(=O)c2ccccc2)C(c2cccc([N+](=O)[O-])c2)C1(C(=O)OC)C(=O)OC` (stereo not given), the Potency is 13.1 µM (active).

Regarding `Cc1csc(NC(=O)CSc2nnc(-c3cccnc3)o2)n1`, the “activity change, negative = inhibition” value was -15.7% (inactive).

For `O=C(Nc1ccccc1)N1CCN(C(=O)Nc2ccccc2)CC1`, the “activity change, negative = inhibition” value was -1.36% (inactive).

In the case of `C[N+](C)(C)CCNC(=O)c1cc[n+](Cc2ccccc2)c(/C=N/O)c1`, the “activity change, negative = inhibition” value is -21.3% (inactive).

On to `Cc1ccc(Cl)cc1N1CCN(C(=O)c2cccc3c(=O)c(C)c(-c4ccccc4)oc23)CC1`, for which the Potency is 2.08 µM (active).

As to `CC1CC(C)CN(S(=O)(=O)c2cccc3nonc23)C1` (stereo not given), the “activity change, negative = inhibition” value is 7.94% (inactive).

With `COC(=O)C1=C(C)NC(=O)CC1c1ccccc1OC` (stereo not given), the “activity change, negative = inhibition” value is -10.8% (inactive).

Regarding `CC(=O)Nc1ccc(C(=O)N(C2=NC(C)CS2)c2ccc(Cl)cc2)cc1` (stereo not given), the “activity change, negative = inhibition” value was 4.14% (inactive).

With `CCC(=O)Nc1ccc(C(=O)Nc2ccc3c(c2)C(=O)N(CC2CCCO2)C3=O)cc1` (stereo not given), the “activity change, negative = inhibition” value is 11% (inactive).

`Cc1ccccc1-n1c(SCC(=O)NCc2cccs2)nnc1-c1ccncc1`: the “activity change, negative = inhibition” value was 9.17% (inactive).

`O=C(N/C(=C\c1ccc([N+](=O)[O-])cc1)C(=O)N1CCCCC1)c1ccco1`: the “activity change, negative = inhibition” value was 147% (inactive).

With `O=S(=O)(Nc1cccc(-c2ccc(N3CCOCC3)nn2)c1)c1ccc(Cl)c(Cl)c1`, the “activity change, negative = inhibition” value is -1.51% (inactive).

Take `Cc1onc(-c2c(Cl)cccc2Cl)c1C(=O)NNC(=O)c1c(-c2c(Cl)cccc2Cl)noc1C`: the Potency is 8.28 µM (active).

Consider `Cc1ccc2nc(COc3ccc(N(C)S(=O)(=O)c4ccccc4)cc3)cc(=O)n2c1`, for which the Potency was 10.4 µM (active).

Turning to `COC(=O)C1=C(c2cccc(OCc3ccccc3)c2)C[C@@H]2CC[C@H]1N2C(=O)NNCc1ccccc1`, the Potency was 10.4 µM (active).

On to `Cc1cccc(C)c1NC(=O)CSc1nnc(-c2ccccc2)n1Cc1ccc2c(c1)OCO2`, for which the “activity change, negative = inhibition” value was 5.46% (inactive).

On to `CN(C)c1ccc(-c2nnc(-c3cccnc3)o2)cc1`, for which the “activity change, negative = inhibition” value is 0.212% (inactive).

On to `CCOc1ccc(/C=C(/NC(=O)c2ccccc2)C(=O)NCCC(=O)O)cc1`, for which the “activity change, negative = inhibition” value is -17.1% (inactive).

On to `Cc1ccc(/C=N/NC(=O)CNC(=O)COc2ccccc2)o1`, for which the “activity change, negative = inhibition” value was -20.5% (inactive).

`O=C(O)CCC(=O)N(Cc1ccccc1)Cc1ccccc1`: the “activity change, negative = inhibition” value is -11.1% (inactive).

On to `COc1cc(CC(=O)N2CCC(n3nccc3NC(=O)C3CC3)CC2)cc(OC)c1OC`, for which the “activity change, negative = inhibition” value was 22.8% (inactive).

For the compound `CCOC(=O)C1CN(S(=O)(=O)c2ccc(OC)cc2)c2cc(Cl)ccc2O1` (stereo not given), the “activity change, negative = inhibition” value is 23.2% (inactive).

As for `O=c1c2ccccc2nc(-c2ccco2)n1-c1ccc(Br)cn1`, the “activity change, negative = inhibition” value is 15.4% (inactive).

Regarding `Cc1ccc(N2C(=O)C3C4C=CC(CC4)C3C2=O)cc1Br` (stereo not given), the “activity change, negative = inhibition” value was 39.1% (inactive).

As for `CCCCCCOC(=O)NCC(O)c1ccccc1` (stereo not given), the “activity change, negative = inhibition” value is 3.79% (inactive).

Regarding `O=C(Nc1ccccn1)C1CCN(S(=O)(=O)c2ccccc2)CC1`, the “activity change, negative = inhibition” value was 382% (inactive).

Take `COc1ccc(NC(=O)c2cc(-c3ccc(C)cc3)on2)cc1`: the “activity change, negative = inhibition” value is -26.3% (inactive).

Consider `CCC(=O)N(Cc1ccccc1)c1ccccn1`, for which the “activity change, negative = inhibition” value is 14.9% (inactive).

`Cc1ccc(-c2nc3c(cnn3-c3ccccc3)c(=O)o2)cc1`: the “activity change, negative = inhibition” value is -5.05% (inactive).

`CC(=O)CC[C@@H](C)O[C@@H]1OC(C)[C@H](O)CC1O` (stereo not given in full): the “activity change, negative = inhibition” value is 103% (inactive).
